From PubChem BioAssay (Tox21)
Results filed as inconclusive are left out. The source made the active and inactive calls. Unless noted, calls come from the whole dose curve; as a rule, active = well fitted curve in the direction sought with a large enough effect in the repeat runs; inconclusive = weak or mixed curves; inactive = no such curve, though single readings can be large; an effect the other way counts as inactive or inconclusive.

What was measured:
[1] = qHTS assay to identify small molecule HDAC inhibitors - cell viability counter screen (AID 1259365); note: series mostly up to about 92 µM; nearly all actives have a fitted effect of over 50% in size
Procedure, shortened: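 Wild-type HCT-116 cells, 1,500/well, cultured overnight, then compound-treated 2 h at 37 C. Viability measured as ATP luminescence with CellTiter-Glo after 30 min at room temperature.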

[2] = qHTS assay to identify small molecule agonists of the sonic hedgehog signaling (Shh) pathway - cell viability counter screen (AID 1259366); note: nearly all actives have a fitted effect of over 50% in size
Procedure, shortened: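 NIH/3T3-derived Gli1-Luc reporter cells, 2,000 per well, received compound after 4 h and were treated about 23 h at 37C. Viability measured in the same wells by CellTiter-Fluor fluorescence after 1 h.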

[3] = qHTS assay to identify small molecule antagonists of the sonic hedgehog signaling (Shh) pathway - cell viability counter screen (AID 1259367); note: nearly all actives have a fitted effect of over 55% in size
Procedure, shortened: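 CellTiter-Fluor signal in conditioned medium-stimulated 3T3 Gli1-Luc cells, 23 hr compound exposure, 37C.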

[4] = qHTS assay to identify small molecule agonists of the sonic hedgehog signaling (Shh) pathway (AID 1259368; calls by dose curve;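 note: NIH/3T3-derived 3T3Gli1-Luc cells carrying a stable Gli1-driven firefly luciferase reporter; series mostly up to about 92 µM; nearly all actives have a fitted effect of over 15% in size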)
Procedure, shortened: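 Cells of a mouse NIH/3T3 clone stably expressing luciferase under the Gli1 transcriptional response element are exposed to test chemicals for 24 hr at 37 C. Pathway activation is detected as a rise in luminescence.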

[5] = qHTS assay to identify small molecule antagonists of the sonic hedgehog signaling (Shh) pathway (AID 1259369; calls by dose curve; note: nearly all actives have a fitted effect of over 45% in size)
Procedure, shortened: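 Cells are plated and held 4hr at 37 C, compounds (DMSO) are pinned in, conditioned medium is added to stimulate the pathway, and after 24hr luciferase reagent is added for 30min before luminescence is read.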

[6] = biological target: Estrogen receptor beta (Homo sapiens) (UniProt Q92731); experiment: qHTS assay to identify small molecule agonists of the estrogen receptor beta (ER-beta) signaling pathway (AID 1259377; active = well fitted activation curve with a large enough effect in the signal ratio in the repeat runs, not every such curve was filed as active; the % refers to the signal ratio)
Estrogen receptor beta (Homo sapiens), sequence (Q92731 whole entry, looked up): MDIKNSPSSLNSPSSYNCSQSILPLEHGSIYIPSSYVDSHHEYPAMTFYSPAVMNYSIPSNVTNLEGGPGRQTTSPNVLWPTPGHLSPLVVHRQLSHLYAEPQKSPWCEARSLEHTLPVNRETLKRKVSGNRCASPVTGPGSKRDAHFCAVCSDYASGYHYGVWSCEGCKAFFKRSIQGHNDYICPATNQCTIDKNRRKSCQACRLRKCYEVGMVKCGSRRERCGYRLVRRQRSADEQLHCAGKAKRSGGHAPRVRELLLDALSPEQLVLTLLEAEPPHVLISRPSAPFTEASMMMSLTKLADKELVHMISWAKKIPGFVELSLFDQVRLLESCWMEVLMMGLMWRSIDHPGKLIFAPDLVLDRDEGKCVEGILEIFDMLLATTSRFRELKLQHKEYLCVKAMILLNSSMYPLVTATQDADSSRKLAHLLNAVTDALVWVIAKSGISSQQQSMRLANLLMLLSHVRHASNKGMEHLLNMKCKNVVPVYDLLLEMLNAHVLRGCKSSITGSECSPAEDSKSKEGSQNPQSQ
Procedure, shortened: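 ER-beta-UAS-bla HEK293T cells in medium with 2% charcoal-stripped FBS were exposed to compounds for 16 h at 37C. Beta-lactamase reporter activity was read as fluorescence after 2 h with LiveBLAzer B/G FRET substrate at room temperature.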

[7] = biological target: Estrogen receptor beta (Homo sapiens) (UniProt Q92731); experiment: qHTS assay to identify small molecule antagonists of the estrogen receptor beta (ER-beta) signaling pathway (AID 1259378; active = well fitted inhibition curve with a large enough effect in the signal ratio in the repeat runs, not every such curve was filed as active; the % refers to the signal ratio)
Procedure, shortened: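 Antagonist mode: compounds added to beta-lactamase reporter HEK293T ER-beta-UAS cells stimulated with E2 (1nM final), 16 hr at 37C. LiveBLAzer B/G FRET substrate, 2 hours room temperature, fluorescence read-out.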

[8] = qHTS assay to identify small molecule agonists of the androgen receptor (AR) signaling pathway in the presence of an antagonist - cell viability counter screen (AID 1259379);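 note: MDA-kb2 human breast cancer cells carrying an MMTV luciferase reporter; series mostly up to about 92 µM; nearly all actives have a fitted effect of over 25% in size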
Procedure, shortened: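 Cytotoxicity is assessed by CellTiter-Fluor in MDA-kb2 cells carrying an MMTV-driven luciferase reporter. Cells receive 3.0uM nilutamide plus compounds at 15 concentrations and incubate 16 hr at 37C without CO2 before fluorescence reading.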

[9] = qHTS assay to identify small molecule agonists of the estrogen receptor beta (ER-beta) signaling pathway - cell viability counter screen (AID 1259380); note: nearly all actives have a fitted effect of over 30% in size
Procedure, shortened: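 Cytotoxicity is measured in parallel with the reporter screen: after 16 hr compound exposure at 37C and a 2 hr LiveBLAzer step, CellTiter-Glo is added to the same ER-beta-UAS-bla HEK293T wells and luminescence read after 30 min.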

[10] = biological target: Androgen receptor (Homo sapiens) (UniProt P10275); experiment: qHTS assay to identify small molecule agonists of the androgen receptor (AR) signaling pathway in the presence of an antagonist (AID 1259381; calls by dose curve; note: nearly all actives have a fitted effect of over 15% in size)
Androgen receptor (Homo sapiens), sequence (P10275 whole entry, looked up): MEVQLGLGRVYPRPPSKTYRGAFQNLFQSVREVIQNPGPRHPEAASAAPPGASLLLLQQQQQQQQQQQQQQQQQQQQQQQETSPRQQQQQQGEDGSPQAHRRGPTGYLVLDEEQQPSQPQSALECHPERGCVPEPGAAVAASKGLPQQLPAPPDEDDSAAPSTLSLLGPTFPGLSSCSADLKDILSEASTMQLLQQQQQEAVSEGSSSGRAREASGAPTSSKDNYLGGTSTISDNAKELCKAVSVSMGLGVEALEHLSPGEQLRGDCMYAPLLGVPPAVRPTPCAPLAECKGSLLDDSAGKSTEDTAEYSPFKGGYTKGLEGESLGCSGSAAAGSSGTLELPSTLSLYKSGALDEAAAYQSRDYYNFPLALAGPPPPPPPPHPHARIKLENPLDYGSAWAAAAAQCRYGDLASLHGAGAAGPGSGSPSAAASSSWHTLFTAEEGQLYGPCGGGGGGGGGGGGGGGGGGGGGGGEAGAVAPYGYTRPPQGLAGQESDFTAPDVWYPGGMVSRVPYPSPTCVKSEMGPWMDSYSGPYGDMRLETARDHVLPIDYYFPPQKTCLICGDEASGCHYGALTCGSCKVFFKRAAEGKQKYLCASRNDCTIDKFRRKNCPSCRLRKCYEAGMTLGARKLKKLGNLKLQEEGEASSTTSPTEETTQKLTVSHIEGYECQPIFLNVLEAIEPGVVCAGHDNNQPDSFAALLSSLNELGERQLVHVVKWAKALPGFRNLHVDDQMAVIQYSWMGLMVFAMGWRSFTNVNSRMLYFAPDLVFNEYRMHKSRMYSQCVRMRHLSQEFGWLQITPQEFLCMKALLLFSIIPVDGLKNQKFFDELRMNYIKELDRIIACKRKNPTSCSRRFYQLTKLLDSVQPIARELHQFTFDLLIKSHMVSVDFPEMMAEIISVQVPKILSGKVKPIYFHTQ
Procedure, shortened: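 Agonist-mode confirmation screen: human MDA-kb2 cells stably expressing luciferase under an MMTV promoter bearing AR and GR response elements, co-treated with 3.0uM nilutamide (final). Luminescence measured after 16hr compound incubation.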

Measured: Potency

CC1(C)S[C@@H]2[C@H](NC(=O)Cc3ccccc3)C(=O)N2[C@H]1C(=O)O (tested in a mixture with another compound)
not listed: [10]
inactive: all other assays above

CC(=O)c1c(C)cc(C(C)(C)C)cc1C
not listed: [10]
inactive: all other assays above

Cc1ccc2ccccc2n1
not listed: [10]
inactive: all other assays above

C=CCN(CC=C)CC=C
not listed: [10]
inactive: all other assays above

CCCCCCCCCCCCCCBr
not listed: [10]
inactive: all other assays above

CCOC(=O)CC(C(C)=O)C(C)=O
not listed: [10]
inactive: all other assays above

C=CC(C)(CCC=C(C)C)OC(=O)C(C)C (stereo unspecified)
not listed: [10]
inactive: all other assays above

C=COCCCCO
not listed: [10]
inactive: all other assays above

CC/C=C/CCCCCCCCCCOC(C)=O
not listed: [10]
inactive: all other assays above

Cc1cc(C)c(N)c(Cl)c1
not listed: [10]
inactive: all other assays above

CN(C)c1ccncc1
not listed: [9] | [10]
inactive: all other assays above

C[n+]1ccccc1/C=N/O
not listed: [10]
inactive: all other assays above

C/C(Cl)=C/CCl
inactive: all assays above

CN(C)c1cc(NC(=O)CNC(C)(C)C)c(O)c2c1C[C@H]1C[C@H]3[C@H](N(C)C)C(=O)C(C(N)=O)=C(O)[C@@]3(O)C(=O)C1=C2O
inactive: all assays above

CCCCCC(CC)OC(=O)CCCOc1ccc(Cl)cc1Cl (stereo unspecified)
not listed: [10]
inactive: all other assays above

Cc1ccc(N)nc1
not listed: [9]
inactive: all other assays above

O=C(O)CCC(=O)Nc1ccc(S(=O)(=O)Nc2nccs2)cc1
not listed: [7] | [9] | [10]
inactive: all other assays above

O=c1c(O)c(O)c1=O
inactive: [1] | [2] | [3] | [4] | [5] | [8]

C=CC(=O)OCC[N+](C)(C)C
not listed: [10]
inactive: all other assays above

CCC(C)(C)C
not listed: [8] | [10]
inactive: all other assays above

COCc1nnc(-c2ccc[n+]([O-])c2)n1-c1c(Cl)c(Cl)cc2[nH]c(=O)c(=O)[nH]c12
not listed: [6]
inactive: all other assays above

O=C(O)/C=C(\CC(=O)O)C(=O)O
not listed: [10]
inactive: all other assays above

CCCCCCC(=O)c1ccccc1
not listed: [6] | [10]
inactive: all other assays above

CCCCCCC(O)CO (stereo unspecified)
not listed: [6] | [10]
inactive: all other assays above

Cc1ccc(S(=O)(=O)NC(=O)NN2CC3CCCC3C2)cc1 (stereo unspecified)
inactive: [1] | [2] | [3] | [4] | [5] | [8]

Cc1cc2c(cc1CC(=O)c1sccc1S(=O)(=O)Nc1onc(C)c1Cl)OCO2
not listed: [6] | [9] | [10]
inactive: all other assays above

Cc1ccc2cccnc2c1
not listed: [9]
inactive: all other assays above
